Data: PubChem BioAssay (Tox21)
Values joined by “and” are separate entries in the source; they are usually repeats but may differ in a detail not shown here. Equal values may be shown once. Results filed as inconclusive are left out. More than one record can exist for a structure, and the calls need not agree. Active and inactive are the calls of the source. Calls follow the shape of the dose curve; as a rule, active = well fitted inhibition curve with a large enough effect in the repeat runs; inconclusive = weak or mixed curves, or effect the other way; inactive = no such curve, though single readings can be large or run the other way.

These compounds were tested against Nuclear receptor ROR-gamma (Homo sapiens) (UniProt P51449) (assay: qHTS assay to identify small molecule antagonists of the retinoid-related orphan receptor gamma (ROR-gamma) signaling pathway (AID 1159521; also: nearly all actives have a fitted effect of over 50% in size; as to activity change, negative = inhibition: top concentration of the series differs between compounds)). Settings: Tet-on RORgamma CHO cells, RORE-luciferase, 16 h; series mostly up to 92.4 µM; activity change, negative = inhibition: at the top concentration.
Source text: U.S. Tox21 Program National Center for Advancing Translational Sciences [NCATS] NIH Chemical Genomics Center [NCGC] U.S. Environmental Protection Agency [EPA] National Institutes of Environmental Health Sciences [NIEHS] National Toxicology Program [NTP] U.S. Food and Drug Administration [FDA] Tox21 Assay Overview: Nuclear steroid hormone receptors are involved in many biological processes including inflammatory responses, cell proliferation, and apoptosis. Environmental factors or compounds disrupting these nuclear receptor pathways and gene expression may promote susceptibility to immunotoxicants and autoimmune diseases. One important group of these expression factors are the retinoid-related orphan receptors. To assess compounds that may interfere with the retinoid-related orphan receptor gamma (ROR-gamma) transcription factor, a cell-based luciferase assay was used. The CHO cell-based assay utilizes a TET-inducible ROR expression factor and ROR response element-LUC reporter gene. Reporter gene activity was induced using Doxycycline Hyclate and measured after 16 hr incubation. Tet-on ROR gamma CHO cells were used to screen against the Tox21 10K compound library for ROR gamma antagonists by quantification of decreased reporter gene activity in terms of decreased luminescence.
Tox21 Assay Protocol Summary: Tet-on ROR gamma CHO cells were dispensed at 1,000 cells in 4 uL of culture medium per well into white wall/solid bottom 1536-well plates using a Multidrop Combi (Thermo Scientific, Waltham, MA) dispenser. Following incubation at 37 C and 5% CO2 for 4 hr, 23 nL of compounds dissolved in DMSO, positive controls or DMSO only were transferred by a Pintool station (Kalypsys, San Diego, CA) and after 2 hr incubation at 37 C, one ul of 1 uM (final concentration) of Doxycycline Hyclate was added to all the wells by using a Flying Reagent Dispenser (FRD) (Aurora Discovery, San Diego, CA). After 16 hr incubation at 37 C and 5% CO2, 5 uL of ONE-Glo reagent (Promega Corporation, Madison, WI) was added to each assay plate using FRD. After 30 min incubation at room temperature, luminescence was quantified on a ViewLux plate reader (Perkin Elmer, Waltham, MA).
% is scaled to controls: 0 for no effect and ±100 for the full control effect; potency is read from the fitted curve at half-maximal effect.

| SMILES | activity change, negative = inhibition | Potency |
| --- | --- | --- |
| O=C(Cl)/C=C/C(=O)Cl | -0.06% (inactive) | – |
| N[C@@H](Cc1ccc(Oc2cc(I)c(O)c(I)c2)c(I)c1)C(=O)O | 9.71% [at 42.5 µM] (inactive) | – |
| CCCOC(=O)Cc1ccc(OCC(=O)N(CC)CC)c(OC)c1 | -4.25% [at 42.5 µM] (inactive) | – |
| CCc1ccc(C2CCNCC2)cc1 | -0.292% [at 42.5 µM] (inactive) | – |
| C[C@H]1CCCC(=O)CCC/C=C/c2cc(O)cc(O)c2C(=O)O1 | – | 20.9 µM (active) and inactive |
| CCOC(=O)CC(SP(=S)(OC)OC)C(=O)OCC (stereo not given) | 8.76% [at 42.5 µM] (inactive) | – |
| O=C(Cl)C(Cl)Cl | 6.41% (inactive) | – |
| CC(Cl)(Cl)Cl | 1.23% (inactive) | – |
| OCC(Cl)CCl (stereo not given) | -1.22% (inactive) | – |
| BrCC1CO1 (stereo not given) | -2.41% (inactive) | – |
| Cc1ccc(Cl)c(O)c1 | 14.4% [at 42.5 µM] (inactive) | – |
| CCNc1nc(NCC)nc(SC)n1 | 2.04% (inactive) | – |
| COc1ccc2c(C(=O)c3ccc(Cl)cc3)c(C)n(CC(=O)O)c2c1 | -1.54% [at 42.5 µM] (inactive) | – |
| Cc1cccc2sc3nncn3c12 | 12.8% (inactive) | – |
| Cn1c(CCCC(=O)O)nc2cc(N(CCCl)CCCl)ccc21 | -7.91% [at 42.5 µM] (inactive) | – |
| CCC1(CC)C(=O)C=CNC1=O | -9.5% [at 42.5 µM] (inactive) | – |
| CC(C)NCC(O)c1ccc([N+](=O)[O-])cc1 (stereo not given) | 45.1% [at 42.5 µM] (inactive) | – |
| [P]#[In] | 1.45% (inactive) | – |
| CCN(CCO)CCO | 2.32% (inactive) | – |
| CC#Cc1cc(C)nc(Nc2ccccc2)n1 | -4.14% (inactive) | – |

| SMILES | activity change, negative = inhibition | Potency |
| --- | --- | --- |
| O=C(NC(=O)c1c(F)cccc1F)Nc1cc(Cl)c(F)c(Cl)c1F | 15% (inactive) | – |
| CCOC(=O)C(SP(=S)(OC)OC)c1ccccc1 (stereo not given) | -28.4% (inactive) | – |
| CON(C)C(=O)Nc1ccc(Br)cc1 | 50.9% (inactive) | – |
| c1cncc([C@@H]2CCCCN2)c1 | 10.6% (inactive) | – |
| CN(C)CCN(C)C | 21.5% (inactive) | – |
| CCSC(=O)Cl | -1.81% (inactive) | – |
| CCOC(=O)NC(C)(C)Cc1ccc(Cl)cc1 | -1.53% [at 42.5 µM] (inactive) | – |
| BrCCc1ccccc1 | -9.64% (inactive) | – |
| O=C1CCCCC1Cl (stereo not given) | 30.9% (inactive) | – |
| C=C(C)[C@H]1CN[C@H](C(=O)O)[C@H]1CC(=O)O | -6.66% [at 42.5 µM] (inactive) | – |
| CCCCCCCC(=O)Cl | -3.51% (inactive) | – |
| CCN[C@@H](C)Cc1ccccc1 | 11.7% (inactive) | – |
| CCN(CC)C1CCCCC1 | 7.96% (inactive) | – |
| CN1COCN(Cc2cnc(Cl)s2)/C1=N\[N+](=O)[O-] | -14.1% (inactive) | – |
| NC1(c2ccccc2)CCCCC1 | 9.31% (inactive) | – |
| CNC(=O)Oc1ccccc1C(C)C | 32.1% (inactive) | – |
| O=C(NC(O)C(Cl)(Cl)Cl)NC(O)C(Cl)(Cl)Cl (stereo not given) | 6.43% [at 42.5 µM] (inactive) | – |
| N[C@@H]1C[C@H]1c1ccccc1 | 53.6% [at 42.5 µM] (inactive) | – |
| COc1ccccc1OC | -10.2% (inactive) | – |
| CC(C)(C)c1cc(O)ccc1O | – | 13.7 µM (active) and 24.3 µM (active) |
